Activity calls are given as the source filed them. How the source made its calls: active means hit-call score of the fitted dose curve at least 0.9, where 1 is the maximum; inactive means score below 0.9.
Assay: ATG_M_61_CIS: Attagene CIS-FACTORIAL HepG2 Assay for M61 Transcription Factor (Internal Marker) (AID 2282937)
Conditions: HepG2 Attagene CIS-FACTORIAL M61 internal marker reporter; actives raise or lower the signal
Description: ATG_CIS is a cell-based, multiplexed-readout assay that uses HepG2, a human liver cell line, with measurements taken at 24 hours after chemical dosing in a 24-well plate.ATG_M_61_CIS is one of 52 assay component(s) measured or calculated from the ATG_CIS assay. It is designed to make measurements of mRNA induction, a form of inducible reporter, as detected with fluorescence intensity signals by Reverse transcription polymerase chain reaction (RT-PCR) and Capillary electrophoresis technology.Data from the assay component ATG_M_61_CIS was analyzed into 1 assay endpoint. This assay endpoint, ATG_M_61_CIS, was analyzed with bidirectional fitting relative to DMSO as the negative control and baseline of activity. Using a type of inducible reporter, measures of mRNA for gain or loss-of-signal activity can be used to understand the background control at the transcription factor-level as they relate to the gene . Furthermore, this assay endpoint can be referred to as a secondary readout, because this assay has produced multiple assay endpoints where this one serves a background control function. To generalize the intended target to other relatable targets, this assay endpoint is annotated to the background measurement intended target family, where the subfamily is internal marker.
Human liver HepG2 cells are transiently transfected with multiple reporter transcription units (MRTUs) in 6-well plates using FuGene 6 reagent (Roche; 3 ml FuGene/1 mg DNA). The MRTU constructs are regulated by a cis-regulating element (promoter). […] A major difference between the CIS and TRANS system is that in CIS activities of endogenous TFs are measured, whereas the TRANS assay evaluates changes in activities of exogenous, chimeric NR-Gal4 proteins. […] At the end of 24 hour incubation, total RNA was isolated using TriZol reagent (Invitrogen). The isolated RNA is then reverse-transcribed using oligo(dT) primer and Mo-MLV reverse transcriptase (Invitrogen) with DNAse I (Ambion) treatment for 30 min. The one-tenth of the produced cDNA was amplified by PCR using Taq DNA polymerase (Invitrogen) and two reporter sequence-specific primers. The PCR products were fluorescently labeled by primer extension with 6-arboxyfluorescein (6-FAM) 5'-labeled reporter sequence-specific primer (2 min at 95 C, 20 s at 68 C and 10 min at 72 C) and these products were digested with 5U of HpaI (New England Biolabs) for 2h at 37 C. The fragments were purified using Qiaquick PCR columns (Qiagen), analyzed on an ABI 3130xL genetic analyzer (Applied Biosystems) with peak positions identified by using a set of X-rhodamine (ROX)-labeled MapMarker1000 molecular weight standards (BioVentures). The raw capillary electrophoresis data was processed using Attagraph software (Attagene).

outcome, inactive:
C=C(C)[C@@H]1CCC2=CC(=O)C[C@@H](C)[C@]2(C)C1
O=[N+]([O-])c1cc(C(F)(F)F)ccc1Cl
CCOC(=S)SSC(=S)OCC
CC(=O)OCCOC(C)=O
CCCCCCOC(=O)CC
CNC[C@H](O)c1cccc(O)c1
N#Cc1ccc(CC(=NNC(=O)Nc2ccc(OC(F)(F)F)cc2)c2cccc(C(F)(F)F)c2)cc1
CC1=CC(=O)NS(=O)(=O)O1
CC(C)(C)c1n[nH]c(=S)n(N)c1=O
CN(C)C(=N)N=C(N)N
O=[N+]([O-])c1ccc(Nc2ccc(Nc3ccccc3)c(S(=O)(=O)O)c2)c([N+](=O)[O-])c1
O=C[C@@H](O)[C@H](O)[C@H](O)CO
CC(C)CCCCCCCOC(=O)c1ccc(C(=O)OCCCCCCCC(C)C)c(C(=O)OCCCCCCCC(C)C)c1
CCCCCCC#CC(=O)OC
Cc1ccc(C=O)cc1
O=C(O)Cc1cccc2ccccc12
COC(=O)Cc1cccc2ccccc12
CN1Cc2c(N)cccc2C(c2ccccc2)C1 (stereo not given)
O=C1C(c2[nH]c3ccc(S(=O)(=O)O)cc3c2O)=Nc2ccc(S(=O)(=O)O)cc21
CC(=O)O[C@H](CC(=O)[O-])C[N+](C)(C)C
CC(C)[C@@H]1CC[C@@H](C)CC1=O
CCCCCOC(=O)CCC
C=CC(C)(CCC=C(C)C)OC=O (stereo not given)
O=C1CCCCCCCCCCOCCCCO1
Cc1ccc(S)cc1
C=C(C)C(=O)NCCCN(C)C
CCCCOCCOCCSC#N
CCCCN
COCCOCCOCCOCCOCCO
N#Cc1ccccc1
[Ca+2]
BrC1CCC(Br)C(Br)CCC(Br)C(Br)CCC1Br (stereo not given)
CC(C)=CCCC(C)=CCCC(C)=CCO
CO[Si](CCCn1c(=O)n(CCC[Si](OC)(OC)OC)c(=O)n(CCC[Si](OC)(OC)OC)c1=O)(OC)OC
O=C(Cl)c1cccc(C(=O)Cl)c1
NC(=O)c1ccccc1Cl
CC(CN1c2ccccc2Sc2ccccc21)N(C)C (stereo not given)
CC(C)C1CCC(O)CC1 (stereo not given)
Nc1cc(N)cc(C(=O)O)c1
CC(=O)Nc1ccc(CC(=O)O)cc1

From PubChem BioAssay (EPA / NIEHS)
